Source: PubChem
Sampled rows, rich in hits. Any-hit rate of the full collection: about 1.1%.
SRC2 inh: inhibits human steroid receptor coactivator 2; Q15596; HEK293 GAL4-SRC2 luciferase reporter, luminescence; inhibition, % at 9 µM; 0.17% of 370,000 active; AID 651957;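 active = inhibition above the mean inhibition of all tested compounds plus 3 SD, set per campaign, cut at about 52% in these data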
GalR3 antagonist: human GalR3 antagonism; HEK293 GalR3-CNG cAMP membrane potential fluorescence; galR3 body fused to GalR1 C-terminus; 0.44% of 360,000 active; AID 651719; inhibition, % at 3 µM;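 active = inhibition above the screen-wide average plus 3 SD, cut at about 13% in these data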;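 also: forskolin and galanin both at EC90 stimulate the cells; cAMP rise reported by CNG channel membrane potential dye signal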
Target sequence (O60755 1-299 limits assumed): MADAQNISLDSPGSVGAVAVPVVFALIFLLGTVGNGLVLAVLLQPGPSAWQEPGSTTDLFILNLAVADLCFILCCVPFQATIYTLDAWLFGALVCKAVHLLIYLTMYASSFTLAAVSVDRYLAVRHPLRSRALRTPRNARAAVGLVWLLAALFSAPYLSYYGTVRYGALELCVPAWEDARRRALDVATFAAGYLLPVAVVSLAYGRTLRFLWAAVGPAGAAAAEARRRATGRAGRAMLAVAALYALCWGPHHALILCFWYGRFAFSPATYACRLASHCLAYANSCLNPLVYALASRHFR
NR2F2 inh: blocks human COUP-TFII nuclear receptor; P24468; HEK293T NGFI-A luciferase reporter, luminescence; inhibition, % at 8.6 µM; 0.7% of 370,000 active; AID 686940;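 active = inhibition above a per-plate cutoff, mean inhibition of test wells between control levels plus 3 SD, cut at about 38% in these data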;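 also: cells cotransfected with COUP-TFII expression vector driving the NGFI-A reporter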
Target sequence (P24468 whole entry, looked up): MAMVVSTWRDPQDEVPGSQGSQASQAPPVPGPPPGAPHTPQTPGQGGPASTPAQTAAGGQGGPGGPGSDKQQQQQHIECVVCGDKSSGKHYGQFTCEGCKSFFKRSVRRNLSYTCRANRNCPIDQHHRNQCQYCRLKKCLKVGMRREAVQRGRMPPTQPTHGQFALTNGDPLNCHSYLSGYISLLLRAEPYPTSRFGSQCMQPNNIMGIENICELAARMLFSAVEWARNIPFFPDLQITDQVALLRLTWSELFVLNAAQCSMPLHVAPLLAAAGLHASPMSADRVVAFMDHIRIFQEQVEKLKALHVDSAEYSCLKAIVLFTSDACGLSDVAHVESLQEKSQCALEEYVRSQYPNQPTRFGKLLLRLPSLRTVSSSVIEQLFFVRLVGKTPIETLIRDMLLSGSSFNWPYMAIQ
NCOA1 inh: inhibits human SRC1 coactivator | HEK293 GAL4-SRC1 luciferase reporter, luminescence | inhibition, % at 3.6 µM | 0.12% of 360,000 active;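 active = inhibition above the campaign mean plus 3 SD, with each screening campaign given its own cutoff, cut at about 60% in these data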
SRC3 inh: human NCOA3 inhibition; inhibition, % at 3.6 µM; 0.17% of 360,000 active; HEK293 GAL4-SRC3 luciferase reporter, luminescence; Q9Y6Q9; AID 588352;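 active = inhibition above a per-campaign cutoff, the mean of all compounds plus 3 SD, cut at about 60% in these data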;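 also: higher means less SRC3-driven luciferase light from the GAL4 reporter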
NR5A2 inv ag: suppresses constitutive activity of human LRH-1; O00482; HEK293T StAR-luciferase reporter, LRH-1 transfected, 24 h; inhibition, % at 3.6 µM; 0.13% of 360,000 active; AID 602396;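 active = inhibition above the mean inhibition of all tested compounds plus 3 SD, cut at about 73% in these data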
GalR3 antag conf: GalR3 (human) antagonism, confirmation | HEK293 GalR3 CNG cAMP biosensor, membrane potential fluorescence; galR3 fused to GalR1 carboxy tail; challenged with forskolin and galanin at EC90 | shares compounds with GalR3 antagonist | AID 652245 | 59% of 1,600 active | inhibition, % at 3 µM;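 active = inhibition above the primary screen's cutoff, the mean inhibition of all screened compounds plus 3 SD, cut at about 13% in these data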
CNG parental: counter-screen for GalR3 antagonists: nonspecific agonists in parental HEK-CNG cells. activation, % at 3 µM. shares compounds with GalR3 antagonist. HEK293-CNG parental cells, cAMP membrane potential fluorescence; normalised: DMSO wells 0%, forskolin wells 100%. 10% of 1,600 active; in the data active = activation above about 1.3%
Gal4-VP16 ctr: counter-screen for COUP-TFII antagonists: inhibitors of VP16 | 25% of 2,500 active | HEK293 Gal4-VP16 luciferase reporter, luminescence | inhibition, % at 8.5 µM | shares compounds with NR2F2 inh; in the data active = inhibition above about 13%
NR2F2 inh conf: confirmation of human COUP-TFII (NR2F2) inhibitors; inhibition, % at 8.5 µM; 45% of 2,500 active; AID 687008; HEK293 NGFI-A luciferase reporter, luminescence; shares compounds with NR2F2 inh;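 active = mean inhibition over three repeats above a set limit taken from the earlier primary screen, cut at about 38% in these data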
Hits are given with their value.

How did NC(=O)C1CCN(c2ncc(Br)s2)CC1 do in these assays?
NR2F2 inh: inactive

How did CC(C)(C)c1ccc(C(=O)Nc2ccc(Oc3cccnc3)nc2)cc1 do in these assays?
SRC2 inh: inactive; GalR3 antagonist: 111; NR2F2 inh: 64; NCOA1 inh: inactive; SRC3 inh: inactive; NR5A2 inv ag: inactive; GalR3 antag conf: 114; CNG parental: inactive; Gal4-VP16 ctr: inactive; NR2F2 inh conf: 61

How did Cc1cc(S(=O)(=O)NCc2ccncc2)c(C)cc1Br do in these assays?
SRC2 inh: inactive; GalR3 antagonist: 104.2; NR2F2 inh: 61.4; NCOA1 inh: inactive; SRC3 inh: inactive; NR5A2 inv ag: inactive; GalR3 antag conf: 110.8; CNG parental: inactive; Gal4-VP16 ctr: inactive; NR2F2 inh conf: 56.0

How did Cn1cc(CNCc2ccc(OC(F)(F)F)cc2)c(-c2ccc3c(c2)OCCO3)n1 do in these assays?
SRC2 inh: inactive; GalR3 antagonist: 35.4; NR2F2 inh: 48.1; NCOA1 inh: inactive; SRC3 inh: inactive; NR5A2 inv ag: inactive; GalR3 antag conf: 91.9; CNG parental: 1.7; Gal4-VP16 ctr: inactive; NR2F2 inh conf: 39.7

What do the screens show for `COc1cccc(N2CCN(c3ncnc4c3[nH]c3ccc(F)cc34)CC2C)c1` (configuration not stated)?
SRC2 inh: 81.3; GalR3 antagonist: 36.6; NR2F2 inh: 90.8; NCOA1 inh: 84.7; SRC3 inh: 87.3; NR5A2 inv ag: 89.2; GalR3 antag conf: 78.9; CNG parental: inactive; Gal4-VP16 ctr: 92.3; NR2F2 inh conf: 108.5

Results for FC(F)(F)c1cnc(NNC(=S)Nc2ccc(Cl)cc2)c(Cl)c1 ?
SRC2 inh: inactive; GalR3 antagonist: inactive; NR2F2 inh: inactive; NCOA1 inh: inactive; SRC3 inh: inactive; NR5A2 inv ag: inactive

Results for COc1ccc(C(=O)Nc2ccc(NC(=O)c3ccccc3)cc2)cc1S(=O)(=O)N1CCOCC1 ?
SRC2 inh: inactive; GalR3 antagonist: inactive; NR2F2 inh: inactive; NCOA1 inh: inactive; SRC3 inh: inactive; NR5A2 inv ag: inactive

What do the screens show for `O=C(CCc1ccccc1)Nc1ccccc1[N+](=O)[O-]`?
SRC2 inh: inactive; GalR3 antagonist: inactive; NR2F2 inh: inactive; NCOA1 inh: inactive; SRC3 inh: inactive; NR5A2 inv ag: inactive

What do the screens show for `Cc1cccc(Nc2nc(NCc3ccco3)c3ccccc3n2)c1`?
SRC2 inh: inactive; GalR3 antagonist: 44.9; NR2F2 inh: 62.8; NCOA1 inh: inactive; SRC3 inh: inactive; NR5A2 inv ag: inactive; GalR3 antag conf: 53.7; CNG parental: 8.7; Gal4-VP16 ctr: inactive; NR2F2 inh conf: 48.3

What do the screens show for `CC(C)(C)OC(=O)N1CCC(c2ccc[nH]2)(c2c[nH]c3ccccc23)CC1`?
SRC2 inh: inactive; NR2F2 inh: inactive

Results for COc1ccc(/C=C/C(=O)C(C(N)=O)=C2SCCS2)cc1 ?
SRC2 inh: inactive; GalR3 antagonist: inactive; NR2F2 inh: inactive; NCOA1 inh: inactive; SRC3 inh: inactive; NR5A2 inv ag: inactive

Results for Cc1cc(C(=O)CSc2nc(N)cc(=O)[nH]2)c(C)n1-c1ccc(OC(F)F)cc1 ?
SRC2 inh: inactive; GalR3 antagonist: 14.4; NR2F2 inh: 53.2; NCOA1 inh: inactive; SRC3 inh: inactive; NR5A2 inv ag: inactive; GalR3 antag conf: 97.9; CNG parental: inactive; Gal4-VP16 ctr: inactive; NR2F2 inh conf: 54.4

How did CN(Cc1ccc(OC(F)F)cc1)C(=O)c1cccc(S(=O)(=O)N2CCN(Cc3ccccc3)CC2)c1 do in these assays?
SRC2 inh: inactive; GalR3 antagonist: 21.7; NR2F2 inh: 55.3; NCOA1 inh: inactive; SRC3 inh: inactive; NR5A2 inv ag: inactive; GalR3 antag conf: 88.2; CNG parental: inactive; Gal4-VP16 ctr: inactive; NR2F2 inh conf: 42.5

What do the screens show for `Cc1ccc(Oc2ccccc2NC(=O)CSCC(=O)Nc2cc(C)on2)cc1`?
SRC2 inh: inactive; GalR3 antagonist: 84; NR2F2 inh: 62; NCOA1 inh: inactive; SRC3 inh: inactive; NR5A2 inv ag: inactive; GalR3 antag conf: 68; CNG parental: inactive; Gal4-VP16 ctr: inactive; NR2F2 inh conf: 49

Results for O=C(CSc1nc2ccccc2s1)Nc1ccc(N2CCOCC2)c(Cl)c1 ?
SRC2 inh: inactive; GalR3 antagonist: inactive; NR2F2 inh: inactive; NCOA1 inh: inactive; SRC3 inh: inactive; NR5A2 inv ag: inactive

Results for COc1ccc(C(O)c2nc3ccccc3n2C)cc1OC (configuration not stated) ?
SRC2 inh: inactive; GalR3 antagonist: 95; NR2F2 inh: 47; NCOA1 inh: inactive; SRC3 inh: inactive; NR5A2 inv ag: inactive; GalR3 antag conf: 33; CNG parental: inactive; Gal4-VP16 ctr: inactive; NR2F2 inh conf: inactive

What do the screens show for `Oc1ccc(Oc2ccccc2F)c2cccnc12`?
NR2F2 inh: inactive

How did O=C(OC12CCCN(C1)/C(=C/c1cccc(Cl)c1)C2)c1ccc(Cl)cc1 (configuration not stated) do in these assays?
SRC2 inh: inactive; NR2F2 inh: inactive

What do the screens show for `CN1C/C(=C/c2ccccc2)N2C(=O)C[C@@H](c3ccccc3)N=C12`?
SRC2 inh: inactive; NR2F2 inh: inactive

What do the screens show for `CCOC(=O)N1C(=O)C[C@](Sc2ccc(OC)cc2)(C(=O)N2CCOCC2)[C@H]1c1ccc(OC)cc1`?
SRC2 inh: inactive; NR2F2 inh: inactive

How did CN(Cc1cn(CC2CCCCC2)nn1)S(=O)(=O)c1ccccc1Br do in these assays?
SRC2 inh: inactive; NR2F2 inh: inactive

How did COc1cc(OC)cc(C(=O)NCC(=O)NCCN2C(=O)S/C(=C\c3ccccc3Cl)C2=O)c1 do in these assays?
SRC2 inh: inactive; GalR3 antagonist: inactive; NR2F2 inh: inactive; NCOA1 inh: inactive; SRC3 inh: inactive; NR5A2 inv ag: inactive

What do the screens show for `COc1ccc(CN(C)c2ccc(S(=O)(=O)N3CCN(C)CC3)cc2[N+](=O)[O-])cc1OC`?
SRC2 inh: inactive; GalR3 antagonist: 103; NR2F2 inh: 70; NCOA1 inh: inactive; SRC3 inh: inactive; NR5A2 inv ag: inactive; GalR3 antag conf: 127; CNG parental: inactive; Gal4-VP16 ctr: inactive; NR2F2 inh conf: 67
